Assay results: PubChem BioAssay (NCI)
This is part of a sample that, as a whole, favours compounds with a hit. Of some 83,000 tested, about 20% had one in any assay.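 Testing used 96-well plates and a 48-hour single-concentration exposure. Example: -40 means 40% of the starting cells died.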 Unmarked numbers belong to inactive results. Activity calls are given as the source filed them. How the source made its calls: active means growth percent below 10; inactive means the rest.

tested on: UACC-257 melanoma; assay: NCI-60 one-dose screen, 48 h (100 = growth as untreated, 0 = no growth, -100 = all killed); settings: 10 µM

Row | Structure (SMILES) | growth
1 | CC1(C)CC[C@]2(C(=O)O)CC[C@]3(C)C(=CCC4[C@@]5(C)C[C@@H](O)[C@@H]6OC(c7ccccc7O)OC[C@@]6(C)C5CC[C@]43C)C2C1 (stereo partly drawn) | 93.7%
2 | CN(c1ccc(Br)cc1)S(=O)(=O)c1ccc(-c2cnc(C3CC3)o2)cc1 | 67.3%
3 | CN1CCN(c2nc(-c3csc(-c4ccncc4)n3)cc3ccccc23)CC1 | -1.71% (active)
4 | O=C(O)c1ccc(-n2cc(CNc3ccc(F)cc3)c(-c3ccc(C(F)(F)F)cc3)n2)cc1 | 90.9%
5 | CSc1nccc(-c2c(-c3ccc(F)c(OCc4ccc(F)cc4)c3)nc3sccn23)n1 | 64.4%
6 | O=C(COc1ccc(C2SCC(=O)N2c2ccccc2)cc1)c1ccccc1 (stereo not drawn) | 102%
7 | O=C(O)CNS(=O)(=O)c1ccc(Oc2ccc(S(=O)(=O)NCC(=O)O)cc2)cc1 | 102%
8 | Cn1nc(Nc2ccccc2)c(C(=O)NN)c1N | 102%
9 | COc1cc(/C=N/n2cnc3oc(-c4ccccc4)cc3c2=N)cc(CN2CCN(C)CC2)c1O | 106%
10 | CC(C)SC1=NC(=C(C(=N1)NC2=ClC=CC=C2)C#N)C3=CC=CC=C3 | 100%
11 | NS(=O)(=O)c1ccc(Nc2nc(N/N=C/c3ccc(F)cc3)nc(Nc3ccccc3)n2)cc1 | 47.2%
12 | C#C[C@]1(O)CC[C@H]2[C@@H]3CC=C4c5sc(Nc6cccc(C)n6)nc5CC[C@]4(C)[C@H]3CC[C@@]21C | -34.9% (active)
13 | CNC(=O)c1cc(Oc2ccc3nc(NC(=O)c4cc(C)cc(C)c4)sc3c2)ccn1 | 89.1%
14 | C=C(C)[C@@H]1CC[C@]2(COS(C)(=O)=O)CC[C@]3(C)[C@H](CC[C@@H]4[C@@]5(C)CCCNC(C)(C)[C@@H]5CC[C@]43C)[C@@H]12 | 107%
15 | CC(C)=CCc1c2c(c(O)c3c1O[C@]14C(=C[C@@H]5C[C@H]1C(C)(C)O[C@@]4(C/C=C(/C)C(=O)O)C5=O)C3=O)CC(O)C(C)(C)O2 (stereo partly drawn) | -32.5% (active)
16 | O=C(Cn1cc(CN2C(=O)c3ccc([N+](=O)[O-])cc3C2=O)nn1)Nc1ccccc1Br | 106%
17 | COc1cc(-c2nc(SCc3ccc(C)cc3)[nH]c(=O)c2C#N)ccc1OCc1ccccc1 | 96.9%
18 | CC(C)N=C(N/C(N)=N/c1nc2ccccc2s1)NC(C)C | 87.9%
19 | O=C(Nc1cc(Cl)cc(Cl)c1)Nc1ccc2oc(=O)ccc2c1 | 23.4%

Row | Structure (SMILES) | growth
20 | CS(=O)(=O)c1nccc(-c2c(-c3ccc(F)c(OCc4ccccc4)c3)nc3sccn23)n1 | 17.8%
21 | COc1ccc(C2C(C#N)=C(N)Oc3c2sc2ccc(C)cc32)cc1 (stereo not drawn) | 57.1%
22 | C#C[C@]1(O)CC[C@H]2[C@@H]3CC=C4c5sc(-c6ccccn6)nc5CC[C@]4(C)[C@H]3CC[C@@]21C | 70.5%
23 | COc1ccc(OC)c([C@H]2c3[nH]c4ccccc4c3C[C@H]3C(=O)N(CCCCCCC(=O)NO)CC(=O)N23)c1 | 67.2%
24 | Cc1cnc2nc(NN)[nH]n12 | 101%
25 | COc1ccc(-c2nc3cc(Cl)c(Cl)cc3n2CC(=O)N=Nc2c(O)[nH]c3ccc(Br)cc23)cc1 | 61.9%
26 | O=C(NCCCCCCNC(=O)c1c2c(nc3ccccc13)-c1cccnc1SC2)c1c2c(nc3ccccc13)-c1cccnc1SC2 | 17.1%
27 | COc1ccc(-c2ccc3c4c(cccc24)C(=O)N(N2C(=O)c4cccc5cccc(c45)C2=O)C3=O)cc1 | 105%
28 | COc1ccc(-c2nc3cc(Cl)c(Cl)cc3n2CC(=O)N=Nc2c(O)[nH]c3ccc(Cl)cc23)cc1 | 71.9%
29 | CCOC(=O)c1c(NCC(=O)Nc2ccc(Br)cc2)sc2c1CCCC2 | 76.2%
30 | CN1C(=O)/C(=C/C=C/c2ccco2)SC1=S | 88.1%
31 | COc1ccc(-c2nnc(SCc3ccc(O)c4ncccc34)o2)cc1 | 28.3%
32 | C#CCOc1ccc(/C=N/Nc2nc(-c3cc4cc(Br)cc(Br)c4oc3=O)cs2)cc1 | 106%
33 | CS(=O)c1nccc(-c2c(-c3ccc(F)c(OCCc4ccc(F)cc4)c3)nc3sccn23)n1 (stereo not drawn) | -0.163% (active)
34 | O=C1[C@@H]2Cc3c([nH]c4ccccc34)[C@H](c3c(Cl)cccc3Cl)N2C(=O)CN1C1CCN(Cc2c(F)cccc2F)CC1 | 99.1%
35 | NNC(=O)c1sc2nc(-c3cnccn3)cc(-c3cccs3)c2c1N | 115%
36 | Cn1cc(-c2nnc(N)nc2-c2cn(C)c3ccc(F)cc23)c2cc(F)ccc21 | 101%
37 | COc1ccccc1/C=C/C=N/NC1=NC2C(S1)N(C)C(=O)N2c1ccccc1 (stereo not drawn) | 79.8%
38 | C[C@H]1[C@H](C)CC[C@]2(COC(=O)c3cccnc3)CC[C@]3(C)C(=CC[C@@H]4[C@@]5(C)CCCNC(C)(C)[C@@H]5CC[C@]43C)[C@H]12 | 65.7%
